Laboratory results published in PubChem BioAssay (NCATS).
Results filed as inconclusive are left out. A call without a number means that no potency is given here. Calls of active or inactive are those of the source. The call rests on the fitted dose curve; in most records, active means well fitted inhibition curve with a large enough effect; inconclusive means small, poorly fitted or top-dose-only effect, or effect the other way; inactive means flat fitted curve, though single readings scatter.

Each compound was assayed against Ubiquitin carboxyl-terminal hydrolase 2 (Homo sapiens) (UniProt O75604) (assay: qHTS Validation Assay for Inhibitors of Ubiquitin-specific Protease USP2a Using CHOP2 as the Reporter (AID 463106)). Conditions: USP2a cleavage of CHOP2 reporter, enzymatic; series mostly up to 38.3 µM.
Sequence of Ubiquitin carboxyl-terminal hydrolase 2 (Homo sapiens) (O75604 whole entry, looked up): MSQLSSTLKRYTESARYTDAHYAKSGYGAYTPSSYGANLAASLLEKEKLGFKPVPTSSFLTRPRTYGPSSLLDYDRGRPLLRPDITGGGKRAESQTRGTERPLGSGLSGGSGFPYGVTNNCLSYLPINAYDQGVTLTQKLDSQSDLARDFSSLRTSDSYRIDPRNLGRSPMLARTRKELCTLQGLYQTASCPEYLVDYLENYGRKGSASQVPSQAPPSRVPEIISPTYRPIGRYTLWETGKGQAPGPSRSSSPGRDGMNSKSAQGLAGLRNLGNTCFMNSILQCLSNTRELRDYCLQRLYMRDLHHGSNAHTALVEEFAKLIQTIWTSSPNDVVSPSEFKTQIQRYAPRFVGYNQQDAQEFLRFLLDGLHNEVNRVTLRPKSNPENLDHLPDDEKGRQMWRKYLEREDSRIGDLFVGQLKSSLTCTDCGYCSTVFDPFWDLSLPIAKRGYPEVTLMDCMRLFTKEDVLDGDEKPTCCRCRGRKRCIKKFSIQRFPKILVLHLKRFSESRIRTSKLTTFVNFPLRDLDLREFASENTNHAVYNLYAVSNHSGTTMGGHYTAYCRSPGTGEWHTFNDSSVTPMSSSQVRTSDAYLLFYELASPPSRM
Description: NIH Molecular Libraries Screening Centers Network [MLSCN]
NIH Chemical Genomics Center [NCGC]
PI Name: Nicholson, Ben. Progenra Inc, Malvern, PA
Homeostasis of cellular proteins is maintained through a combination of synthesis and degradation. The pathway that accounts for the majority of protein degradation is the ubiquitin-proteasomal pathway. Ubiquitin (Ub) is highly conserved in all cells and the generation of a multi-Ub chain typically targets proteins for degradation by the proteasome. However, ubiquitination is highly reversible and dynamic. Deubiquitination, the reverse process, is catalyzed through the action of enzymes referred to as isopeptidases or deubiquitinating enzymes (DUBs). This group of enzymes is collectively responsible for maintaining adequate pools of free ubiquitin and regulating the ubiquitination status of cellular proteins. The class of DUBs referred to as the ubiquitin-specific proteases (USP) family functions endoproteolytically to cleave Ub chains from a wide range of protein substrates. USP2a deubiquitinates fatty acid synthase (FASN) which has recently been identified as an emerging oncology target. To identify inhibitors of USP2a a cell-free assay was employed.
The reporter enzyme chosen is an enterokinase called CHOP2, which is activated when the Ub is cleaved by USP2. The free and now activated reporter can subsequently act on its reporter substrate. […] The assay was developed by Progenra, Inc. and has been licensed for sale by LifeSensors, Inc. as Ub-CHOP2-Reporter-Kit (#PR1101).
NCGC Assay Protocol Summary:
The assay buffer, prepared fresh at the day of the assay, contains 20mM Tris-HCl pH 8.0, 2mM CaCl2, 2mM beta-Mercaptoethanol, 0.05% CHAPS. 3ul of 20nM (10nM final) USP2 core, which is stored on ice, is dispensed into a medium-binding black solid Kalypsys 1,536 well plate using the Kalypsys dispenser. The assay plate is then pinned with 23nL compound with the Kalypsys pintool in columns 5-48. The controls are pinned as follows: column 1 two-fold dilutions of 2M NEM in duplicate; column 2 2M NEM (final concentration 38.2mM); column 3&4 DMSO. The assay plate is incubated at RT for 30min. Subsequently, 1.5uL of 100nM (25nM final) Ub-CHOP2 and 1.5uL of 100nM (25nM final) Reporter Substrate (both stored on ice and protected from light) were dispensed into the plate using the Kalypsys dispenser. Plates were read after 60min RT incubation on a ViewLux (Perkin Elmer) plate reader using the following wavelengths Ex 485nm /Em 531nm.
Data were normalized to the to AC100 inhibition (NEM). Concentration-response curves were fitted to the normalized data and the concentration-response curves were then classified based on curve quality (r2), response magnitude and degree of measured activity. The time zero reading was used to flag fluorescence artifacts.
Keywords: ubiquitination, deubiquitination, proteases, profluorescent, MLSMR, MLPCN, NIH Roadmap, qHTS, NCGC
Potency means the concentration at half of the fitted maximal effect.

Row | SMILES | Potency
1 | O=c1[nH]c2ccccc2n1C1CCN(CCCC(c2ccc(F)cc2)c2ccc(F)cc2)CC1 | inactive
2 | CC(=O)[C@H]1CC[C@H]2[C@@H]3CC[C@H]4C[C@H](O)CC[C@]4(C)[C@H]3C(=O)C[C@]12C | inactive
3 | Cc1cc2c(C(C)C)c(O)c(O)c(C=O)c2c(O)c1-c1c(C)cc2c(C(C)C)c(O)c(O)c(C=O)c2c1O | 5.21 µM (active)
4 | c1ccc(C2CC2)c(OCC2=NCCN2)c1 | inactive
5 | CCCC(C)(COC(N)=O)COC(=O)NC(C)C (stereo not drawn) | inactive
6 | N#CC(C#N)=Cc1ccc(O)c(O)c1 | inactive
7 | Cc1cccc(C)c1NC1=NCCCS1 | inactive
8 | CC(C)=CCOc1c2occc2cc2ccc(=O)oc12 | inactive
9 | CC(CCc1ccccc1)NC(C)C(O)c1ccc(O)cc1 (stereo not drawn) | inactive
10 | NCC(O)c1ccc(O)cc1 (stereo not drawn) | inactive
11 | CNCC(O)c1ccc(O)cc1 (stereo not drawn) | inactive
12 | CC[C@@H](CO)NC(=O)[C@@H]1C=C2c3cccc4c3c(cn4C)C[C@H]2N(C)C1 | inactive
13 | c1ccc2c(c1)OCC(C1=NCCN1)O2 (stereo not drawn) | inactive
14 | CC(=O)[C@H]1CC[C@H]2[C@@H]3CC[C@H]4C[C@](C)(O)CC[C@]4(C)[C@H]3CC[C@]12C | inactive
15 | C[C@@H]1O[C@@H](O[C@H]2C[C@@H](O)[C@]3(CO)[C@H]4[C@H](O)C[C@]5(C)[C@@H](C6=CC(=O)OC6)CC[C@]5(O)[C@@H]4CC[C@]3(O)C2)[C@H](O)[C@H](O)[C@H]1O | inactive
16 | CCCN1CCC[C@@H]2Cc3nc(N)ncc3C[C@H]21 | inactive
17 | CCC1(C2=NCCN2)Cc2ccccc2O1 (stereo not drawn) | inactive

Row | SMILES | Potency
18 | CC(O)(CS(=O)(=O)c1ccc(F)cc1)C(=O)Nc1ccc(C#N)c(C(F)(F)F)c1 (stereo not drawn) | inactive
19 | Cc1ncc(CNC(=O)N(CCCl)N=O)c(N)n1 | inactive
20 | CCCN1CCC[C@@H]2Cc3[nH]ncc3C[C@H]21 | inactive
21 | O=c1[nH]c2ccccc2n1CCCN1CCC(n2c(=O)[nH]c3cc(Cl)ccc32)CC1 | inactive
22 | Nc1ccncc1 | inactive
23 | NCC(CC(=O)O)c1ccc(Cl)cc1 (stereo not drawn) | inactive
24 | Cc1cccc(C)c1NC(=O)CN1CCCC1=O | inactive
25 | NN=C(N)N | inactive
26 | COc1ccccc1N1CCNCC1 | inactive
27 | Fc1ccc(C(OCCN2CCN(CCCc3ccccc3)CC2)c2ccc(F)cc2)cc1 | inactive
28 | COc1ccc(C(CN(C)C)C2(O)CCCCC2)cc1 (stereo not drawn) | inactive
29 | COC[C@H]1OC(=O)c2coc3c2[C@@]1(C)C1=C(C3=O)C2CCC(=O)[C@@]2(C)C[C@H]1OC(C)=O (stereo partly drawn) | inactive
30 | CN1C[C@H](CNC(=O)OCc2ccccc2)C[C@@H]2c3cccc4c3c(cn4C)C[C@H]21 | inactive
31 | Cc1ccc(S(=O)(=O)N[C@@H](CCCCN)C(=O)CCl)cc1 | inactive
32 | C=C(C)[C@H]1Cc2c(ccc3c2O[C@@H]2COc4cc(OC)c(OC)cc4[C@@H]2C3=O)O1 | inactive
33 | O=C1NCN(c2ccccc2)C12CCN(CC1COc3ccccc3O1)CC2 (stereo not drawn) | inactive
